Screening results as filed in PubChem BioAssay.
Rows were chosen to be rich in hits. Some 1.2% of all compounds tested hit in one or more screens of this group.
miR122 inh – inhibitors of miR-122 in Huh7 cells. Huh7 miR-122 Renilla luciferase sensor, 48 h; neutral wells = 0, positive control = 100. activation (reporter increase), % at 12.5 µM. hit rate 0.3% among 340,000;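 active = mean replicate activation score at least 90 and every replicate individually at or above 90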;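 also: higher luciferase means less miR-122 activity so hits act as miR-122 inhibitors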
PglD inh – PglD (C. jejuni) enzyme inhibition. purified PglD enzyme, DTNB colorimetric CoA detection. hit rate 0.098% among 360,000. inhibition, % at 12.5 µM; in the data active = inhibition above about 16%, passing the limit was not always enough
NSD2 HMT inh – blocks human histone methyltransferase NSD2; O96028; NSD2 peptide methylation, AlphaScreen, 120 min; inhibition, % at 12.5 µM; hit rate 0.54% among 310,000; AID 743445; in the data active = inhibition above about 50%
C2C12 statin – suppression of simvastatin myotoxicity | AID 602340 | hit rate 0.78% among 330,000 | C2C12 myotubes + simvastatin, ATP luminescence, 48 h; scaled: DMSO 0, geranylgeraniol control 100 | rescue of ATP level, % at 7.49 µM;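 active = mean ATP rescue above about 67%, or every replicate alone reaching that limit, limit read from the data, passing the limit was not always enough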;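 also: myotubes were challenged with 10 µM simvastatin during compound exposure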
* marks the source's active call; other numbers are inactive results; . = no result shown; [ ] = another dose, or the depositor's remark.

SMILES	miR122 inh	PglD inh	NSD2 HMT inh	C2C12 statin
O=[N+]([O-])c1ccc(Oc2ccc(/C=N/O)cc2)nc1	.	.	-1	.
COCC(=O)Nc1ccc2c(c1)C(=O)N(C)C[C@H](OC)[C@H](C)CN(Cc1cncnc1)[C@@H](C)CO2	-7[16.7 µM]	-1	.	6
Cc1onc(-c2ccccc2)c1C(=O)Nc1ccc2c(c1)OCCO2	1	7	-1	16
C[C@H](CO)N1C[C@H](C)[C@H](CN(C)Cc2ccc(Oc3ccccc3)cc2)Oc2ccc(NC(=O)CCC(F)(F)F)cc2CC1=O	-2[16.7 µM]	-1	.	-10
O=C(Nc1ccc(F)cc1)N1C[C@H]2[C@@H](c3ccccc31)[C@H](CO)N2Cc1ccccc1	90[16.7 µM]	-12	.	0
CCOc1ccc(NS(=O)(=O)c2ccc(NC(=S)NC(=O)CC(C)C)cc2)cc1	166*	.	-1	.
C=C1CC(C)OC(c2ccccc2OCC(O)CN2CCCCC2)C1 (configuration not stated)	-2	-6	3	115*
C[C@H](CO)N1C[C@H](C)[C@H](CN(C)C(=O)NC2CCCCC2)Oc2ccc(NC(=O)CCCCCC(=O)Nc3ccccc3N)cc2CC1=O	-9[16.7 µM]	0	.	1
C[C@@H]1CN([C@H](C)CO)C(=O)Cc2cc(NS(=O)(=O)c3ccc(Cl)cc3)ccc2O[C@@H]1CN(C)C(=O)Nc1ccc(C(F)(F)F)cc1	103*[16.7 µM]	0	.	20
COCCn1c(C)cc(C(=O)COC(=O)c2cncc(Br)c2)c1C	-5	9	8	98*
CC(C)CC#Cc1ccc2c(c1)O[C@H](CN(C)C(=O)Nc1ccccc1F)[C@@H](C)CN([C@@H](C)CO)S2(=O)=O	107*[16.7 µM]	-3	.	-15
COc1ccccc1NS(=O)(=O)c1cc(NC(=S)NCCN2CCOCC2)ccc1N1CCOCC1	217*	.	1	-6
C/C(=N/NC(=O)c1cc2ccccc2cc1O)C1C(=O)c2ccccc2C1=O	2	-3	.	-12
COc1ccc(S(=O)(=O)Nc2ccc3c(c2)C(=O)N([C@@H](C)CO)C[C@@H](C)[C@@H](CN(C)Cc2ccc4c(c2)OCO4)OCCCC[C@H](C)O3)cc1	-6[16.7 µM]	2	.	90*
C[C@H]1CN([C@@H](C)CO)C(=O)Cc2cc(NS(=O)(=O)c3cccs3)ccc2O[C@H]1CN(C)S(=O)(=O)c1cccs1	1[16.7 µM]	.	.	3
O=C(N=C1c2ccccc2CN1c1cccc(S(=O)(=O)N2CCOCC2)c1)c1ccccc1	.	.	2	.
O=C(CSc1ccc(Cl)cc1)OCc1nnc(-c2ccccc2)o1	-3	7	-5	69*
C[C@@H]1CN([C@H](C)CO)C(=O)c2cc(NC(=O)Nc3cccc4ccccc34)ccc2O[C@@H](C)CCCCO[C@@H]1CN(C)C(=O)NC1CCCCC1	-4[16.7 µM]	1	.	74*
Cc1ccc(S(=O)(=O)Nc2ccc3c(c2)CCC3)cc1	167*	-1	-1	.
Cc1cc(N/N=C/c2ccc(O)c(C)c2O)nc(-c2ccccc2O)n1	101*	-10	-6	.
COc1ccc(CN(C)C[C@H]2Oc3ccc(NS(=O)(=O)c4ccccc4)cc3CC(=O)N([C@@H](C)CO)C[C@@H]2C)cc1	3[16.7 µM]	2	.	66*
COc1ccccc1NC(=O)N1CCN(c2cccc(C(F)(F)F)c2)CC1	-6	-4	-3	123*
CO[C@@H]1CN(C)C(=O)c2cc(NS(=O)(=O)c3cn(C)cn3)ccc2OC[C@H](C)N(CCC(F)(F)F)C[C@H]1C	.	.	.	8
CCCCNS(=O)(=O)c1ccc2nc(-c3cccnc3)cc(C(=O)NC(C)C)c2c1	69	1	.	1
Cc1ccc(S(=O)(=O)Nc2ccc3c(c2)C(=O)N([C@H](C)CO)C[C@@H](C)[C@H](CN(C)Cc2ccc(Cl)c(Cl)c2)O3)cc1	-3[16.7 µM]	-3	.	75*
O=C(CSc1nc2ccccc2o1)Nc1nncs1	2	2	-2	-2
O=C(CCc1ccc(S(=O)(=O)NCCc2ccccc2)cc1)NCc1ccc2c(c1)OCO2	196*	-7	1	1
C[C@H]1CCCCO[C@@H](CN(C)C(=O)Nc2ccc3c(c2)OCO3)[C@@H](C)CN([C@@H](C)CO)C(=O)c2cc(NS(=O)(=O)c3ccc(F)cc3)ccc2O1	2[16.7 µM]	2	.	62
Cc1ccc(CSc2nnc3nc(C)cc(C)n23)cc1	-3	3	0	139*
CC(C)(C)C1CCc2c(sc(NC(=O)C3CCCO3)c2C(N)=O)C1 (configuration not stated)	17	4	2	96*
